According to ChEMBL document CHEMBL1157539, “Thousands of chemical starting points for antimalarial lead identification” (Nature, 2010):

What was measured:
Format in all cases: functional
[1] = tested on: Plasmodium falciparum; assay: GSK_TCMDC: Inhibition of Plasmodium falciparum 3D7 in whole red blood cells, using parasite LDH activity as an index of growth. Test compounds present at 2uM
[2] = tested on: Plasmodium falciparum; assay: GSK_TCMDC: Inhibition of Plasmodium falciparum Dd2 in whole red blood cells, using parasite LDH activity as an index of growth. Test compounds present at 2uM
[3] = tested on: HepG2; assay: GSK_TCMDC: Percent inhibition of human HepG2 cell line. Test compounds present at 10uM.

Row | Structure (SMILES) | Inhibition [1] | Inhibition [2] | Inhibition [3]
1 | COc1ccc(-c2nc(NC(=O)CS(=O)(=O)c3ccccc3)sc2C)cc1 | 99% | 82% | 7%
2 | CN(C)CCCOC(=O)c1cc2cc(-c3ccccc3)ccc2n1S(=O)(=O)Cc1ccccc1.Cl | 100% | 70% | 13%
3 | O=C(Nc1ccc(-c2csc(-c3nc4ccccc4[nH]3)c2)cc1)Nc1ccc(Cl)c(Cl)c1 | 93% | 18% | 75%
4 | O=C(CCCc1ccccc1)Nc1cccc(N2CCC(N3CCN(c4ccccc4O)CC3)CC2)c1 | 98% | 41% | 31%
5 | COc1ccc(NC(=O)/C=C/c2ccc(Cl)c(C(F)(F)F)c2)cc1OCCN(C(C)C)C(C)C.O=C(O)C(F)(F)F | 95% | 28% | 18%
6 | CCCc1cc(NCC)nc(Nc2ccc(F)cc2)n1 | 86% | 36% | 16%
7 | N#Cc1ccc(-c2ccc(C(=O)NC3CCN(CCN4CCC(c5cn(CCOC6CCCCO6)c6ccccc56)CC4)CC3)cc2)cc1 (centres undefined) | 99% | 86% | 48%
8 | C=CCN1C(=O)c2[nH]nc(-c3cc(C)c(C)cc3O)c2C1c1cccc(Br)c1 (centres undefined) | 90% | 82% | 0%
9 | CC(C)(C)OC(=O)NCc1ccc(Nc2nnc(-c3ccc(OCC(=O)NCc4cc(C(F)(F)F)cc(C(F)(F)F)c4)c([N+](=O)[O-])c3)o2)cc1 | 97% | 92% | 24%
10 | CCOC(=O)c1sc(C(C)Nc2ccccc2)nc1-c1ccccc1 (centres undefined) | 95% | 91% | 0%
11 | C[C@H](Cc1ccc(OCCNC[C@H](O)c2cccc(Cl)c2)cc1)NC[C@H](O)c1ccc(Cl)c(Cl)c1.O | 83% | 64% | 69%
12 | O=C(NCc1cccc(F)c1)Nc1cccc(-c2ccc(-c3nc4cc(F)ccc4[nH]3)cc2)c1 | 84% | 0% | 46%
13 | COc1cc(C(=O)NCCCN2CCN(c3cccc(Cl)c3)CC2)ccc1-c1nc2cc(Cl)c(F)cc2[nH]1 | 100% | 81% | 15%
14 | COc1ccc(N2C(N)=NC(N)=NC2(C)C)cc1.Cl | 94% | 29% | 0%
15 | COc1ccccc1-c1ccc(C(=O)NCC2CCCN(Cc3cccc(C(F)(F)F)c3)C2)s1.O=C(O)C(F)(F)F (centres undefined) | 81% | 37% | 18%
16 | CC(CNC(=O)c1cc2c(Cl)cc(Cl)cc2[nH]1)CNc1cc(=O)c2ccccc2[nH]1.O=C(O)C(F)(F)F (centres undefined) | 97% | 11% | 11%
17 | Cc1cc(NC(=O)Nc2cccc(Cl)c2Cl)c2ccccc2n1 | 96% | 25% | 0%
18 | CCOC(=O)/C(=N\OC(C)(C)C(=O)NCc1ccc(O)c(O)c1)c1csc(NC(c2ccccc2)(c2ccccc2)c2ccccc2)n1 | 100% | 99% | 13%
19 | O=C(Nc1cccc(-c2ccc(-c3nc4cc(C(F)(F)F)ccc4[nH]3)s2)c1)c1c[nH]cn1 | 89% | 36% | 55%
20 | O=C(/C=C/c1cccs1)NCC(NCCCNc1cc(=O)c2ccccc2[nH]1)c1cc(Br)cc(Br)c1 (centres undefined) | 100% | 58% | 0%
21 | O=C(/C=C/c1ccc(Cl)c(Cl)c1)NCCCCCN1CCC(c2c[nH]c3c(-c4ccccc4)cccc23)CC1 | 99% | 40% | 74%
22 | O=C(Nc1ccc(-c2cccc(CN3CCC(O)CC3)c2)cc1)c1cccc(Cl)c1.O=C(O)C(F)(F)F | 94% | 14% | 50%
23 | CN(C)CCC(O)C=C(c1ccc(Cl)cc1)c1ccc(Cl)cc1 (centres undefined) | 93% | 85% | 33%
24 | N#Cc1ccc(CN2CCC(NC(=O)c3ccc(-c4nnc(-c5cccc6ccccc56)o4)cc3)CC2)cc1 | 98% | 14% | 37%
25 | CCN(CC)CCN(Cc1ccc(-c2ccc(C#N)cc2)cc1)C(=O)Cn1c(CCc2cccc(F)c2F)nc(=O)c2ccccc21.O=C(O)C(O)C(O)C(=O)O | 100% | 46% | 31%
26 | O=C(NC(Cc1ccccc1)C(=O)O)c1cc(=O)c2ccccc2o1 (centres undefined) | 99% | 10% | 53%
27 | CCCc1nc2c(N3CC(NC(=O)/C=C/c4ccccc4)C3)cccc2n1C1CC1 | 83% | 68% | 1%
28 | O=C1OC2(CCN(C(=O)c3ccc(-n4cnnn4)cc3)CC2)CN1Cc1ccc(Cl)c(Cl)c1 | 97% | 70% | 11%
